# From PubChem
# Many of the other results were omitted from the sample, so hits are more common in it than they were.
# ER stress surv: ER stress cell death inhibition | actives 0.33% (n = 48,000) | AID 1010 | relative survival (cellular ATP), % at 15 µg/mL (by protocol) | CSM14.1 thapsigargin ER stress survival, ATP luminescence;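 active = survival measured by cellular ATP above 50% at 15 µg/ml in the first screen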;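 note: cell death triggered by about 15 µM thapsigargin; ATP read 24 h after thapsigargin was added; plate controls were thapsigargin with DMSO for no effect and DMSO without thapsigargin for full effect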
# The depositor's hits bear a star.
SMILES,ER stress surv
COc1ccc(/C=C2/N=C(c3ccc(C)cc3)OC2=O)cc1Br,10
O=C(c1ccncc1)N1CCN(Cc2cccc(Oc3ccccc3)c2)CC1,-2
COc1ccc(C2CC(=O)C3=C(C2)Nc2ccccc2NC3c2c(F)cccc2Cl)cc1 (stereo not given),1
COc1ccc(C2CC(=O)C3=C(C2)Nc2ccccc2NC3c2ccc3c(c2)OCO3)cc1 (stereo not given),5
COc1ccccc1OCCSc1nc2ccc(N)cc2s1,-2
C=CCn1c(SCC(=O)N2c3ccccc3C(C)(c3ccccc3)CC2(C)C)nnc1-c1ccncc1 (stereo not given),76*
COc1ccc(C)cc1NC(=O)/C=C/c1ccc(Cl)cc1Cl,4
COc1ccc(C2CC(=O)C3=C(C2)Nc2ccccc2NC3c2ccc(Br)s2)cc1 (stereo not given),85*
COc1ccc(C2CC(=O)C3=C(C2)Nc2ccccc2NC3c2ccc(C)cc2)cc1 (stereo not given),-3
Cc1nc(C)c(-c2csc(Nc3ccc(O)cc3)n2)s1,2
O=C(NC(c1ccccc1)c1ccc2cccnc2c1O)c1ccccc1 (stereo not given),3
CC1(O)CC(=O)C(C(=O)c2ccccc2)C(c2ccc([N+](=O)[O-])cc2)C1C(=O)c1ccccc1 (stereo not given),-3
COc1ccc(C2/C(=C(/O)c3ccccc3)C(=O)C(=O)N2Cc2ccccc2)c(OC)c1 (stereo not given),25
O=C1CC(c2ccccc2)CC2=C1C(c1cc(Br)ccc1F)Nc1ccccc1N2 (stereo not given),80*
Cc1cc(C)nc(/N=C(/N)Nc2ccc(-c3ccccc3)cc2)n1,-4
O=C1C=C(NCCc2c[nH]c3ccccc23)CC(c2ccccc2)C1 (stereo not given),54*
O=C(NC(c1ccccc1)c1ccccc1)c1ccncc1,15
O=C1NC(=S)N(c2ccc(Cl)cc2)C(=O)/C1=C/C=C/c1ccccc1,44
COc1ccc(C2CC(=O)C3=C(C2)Nc2ccccc2NC3c2ccc(Cl)c([N+](=O)[O-])c2)cc1 (stereo not given),104*
COc1ccc(-c2nc(-c3cc(OC)c(OC)cc3OC)[nH]c2-c2ccc(OC)cc2)cc1,116*
COc1ccc(OC)c(CN2CCN(C(=O)c3ccc(OC)c(OC)c3)CC2)c1,-5
CCOC(=O)c1c(C)nc(C)c(C(=O)OCC)c1-c1cccc(NC(=O)c2ccc(F)cc2)c1,115*
O=C1CC(c2ccccc2)CC2=C1C(c1ccc(Br)cc1)Nc1ccccc1N2 (stereo not given),12
COc1ccc(CN2CCN(C(=O)c3cccc(Cl)c3)CC2)cc1,2
COc1ccc(CN2CCN(C(=O)c3cccs3)CC2)cc1OC,-9
SMILES,ER stress surv
COC(=O)/C(=C\C=C\N(C)c1ccccc1)C(C)=O,-5
COc1ccc(NC(=O)c2cc(-c3ccc(OC)cc3OC)nc3ccccc23)c(OC)c1,4
CCCC1=NN2C(=N)/C(=C/c3ccc4c(c3)OCO4)C(=O)N=C2S1,2
COc1cccc(N(CC(=O)Nc2ccc(Br)cc2)S(=O)(=O)c2ccccc2)c1,8
O=C(Cc1nc2ccccc2[nH]c1=O)Nc1cccc(C(F)(F)F)c1,-7
CCOC(=O)c1[nH]c2c(C)cccc2c1CCN1C(=O)c2ccccc2C1=O,6
O=C(C(c1ccccc1)c1ccccc1)N1CCN(Cc2ccncc2)CC1,-2
CCOc1ccccc1N1CCN(C(=O)c2cccc(Cl)c2)CC1,11
O=C(O)CCCCCN1C(=O)C(=O)/C(=C(/O)c2ccc(F)cc2)C1c1ccc(F)cc1 (stereo not given),-1
O=C1C(=O)N(c2cccc(Cl)c2)C(c2cccc([N+](=O)[O-])c2)/C1=C(\O)c1ccccc1 (stereo not given),8
COC(=O)C1C(=O)CC(C)(O)C(C(=O)OC)C1c1ccc(Br)cc1 (stereo not given),7
COc1ccc(C2CC(=O)C3=C(C2)Nc2ccccc2NC3c2ccc3ccccc3c2)cc1 (stereo not given),50*
COc1ccc(Br)cc1CN1CCN(C(=O)c2ccc(-c3ccccc3)cc2)CC1,98*
CC1CC(Nc2ccccc2)c2ccccc2N1C(=O)/C=C/c1ccco1 (stereo not given),51*
O=C1S/C(=C/c2ccc(F)cc2)C(=O)N1CNc1ccc(I)cc1,-2
O=C(Cn1cc(Br)c(=O)n(CC(=O)Nc2ccccn2)c1=O)Nc1ccccn1,2
COc1ccc(C2Nc3ccc(C(=O)c4ccccc4)cc3NC3=C2C(=O)CCC3)cc1 (stereo not given),-1
O=C(O/N=C(/c1ccncc1)c1ccc([N+](=O)[O-])cc1)c1cccc(Br)c1,9
O=C(c1ccc([N+](=O)[O-])cc1)N1CCN(Cc2cccnc2)CC1,-8
CCOc1ccccc1NC(=O)c1c(NC(=O)c2cccc(F)c2)sc2c1CCCCC2,53*
CCCOC(=O)c1c(-c2ccc(Br)cc2)csc1N,5
CCN(CC)CCCCOc1ccc(Cl)c(C)c1,-3
CCOC(=O)C1=C(C)N=c2s/c(=C\c3ccccc3Cl)c(=O)n2C1c1ccc(OC)c(OC)c1 (stereo not given),13
Cc1ccc(NC(=O)C(C)Oc2ccccc2)c([N+](=O)[O-])c1 (stereo not given),3
Cc1cccc(C2(c3cccc(C)c3)CC2C(=O)Nc2ccccc2Cl)c1 (stereo not given),-2
SMILES,ER stress surv
C=CC(=O)NC(NC(=O)C=C)c1ccc(OC)c(OC)c1,0
COc1ccc(C2C(C(=O)c3ccccc3)C(=O)CC(C)(O)C2C(=O)c2ccccc2)cc1 (stereo not given),58*
O=C1CCCC2=C1C(c1ccc(Br)cc1)Nc1ccc(C(=O)c3ccccc3)cc1N2 (stereo not given),66*
O=C(N/N=C/c1ccc(Cl)c([N+](=O)[O-])c1)/C(=C\c1ccc2c(c1)OCO2)NC(=O)c1ccccc1,81*
Cc1cccc(NC(=O)C(=O)NCCC(C)C)c1C,3
Cc1ccc2[nH]c(=O)c(C(=O)/C=C/c3ccccc3Cl)c(-c3ccccc3)c2c1,1
CCC(=O)N1CCN(c2cc(N3CCCCC3)c(F)cc2[N+](=O)[O-])CC1,-5
COc1ccc(N2C(=O)/C(=C3/C(=O)N(Cc4ccccc4F)c4ccccc43)SC2=S)cc1,0
O=C(O)/C=C/C(=O)Nc1ccc(OC(F)(F)Cl)cc1,108*
